Compound activity from PubChem BioAssay.
A selection: hits, their analogues and other compounds. The true share with any hit is near 3%.
OvCa metastasis: blocks SKOV3ip1 adhesion and invasion in omental model. SKOV3ip1-GFP adhesion/invasion on 3D omental model, fluorescence. AID 1963576. hit rate 0.1% among 46,000. Potency, µM (top dose mostly 45.8 µM), for inactives: top-dose activity change, negative = inhibition, most hits filed as inhibitors;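 further: plate controls were DMSO wells for no effect and tomatine positive control wells for full effect; nearly all actives have a fitted effect of over 65% in size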
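Adhesion/invasion was scored as fixed GFP-labeled SKOV3ip1 cell counts (488/509 nm), normalized to DMSO and tomatine controls. Cancer cells in serum-free medium, with four compound doses (0.36-46 umol/L), sat 2 hr at RT then 16 hr at 37 C on a 48 hr fibroblast/mesothelial/ECM culture.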
p53null 32C kill: selectivity test: cytotoxicity in p53 null cells, permissive temperature | H1299-neo p53 null cells, ATP luminescence, 24 h, 32C | Potency, µM (highest dose often 46.1 µM), without a hit: at the top dose activity change, negative = cytotoxicity, most hits filed as cytotoxic | hit rate 0.62% among 55,000 | AID 903;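 further: 0% = DMSO only and -100% = full killing by 100 µM tamoxifen; nearly all actives have a fitted effect of over 55% in size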
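ATP-content luminescence in p53-null H1299-neo cells after 24 h compound exposure (up to 46 uM) at 32C permissive temperature; 0% and 100% killing set by DMSO and 100 uM tamoxifen; Hill-equation AC50.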
PMP22 txn prim: modulates PMP22 transcription in S16 Schwann cells | hit rate 2% among 43,000 | S16 Pmp22-F2sN Schwann cells, FLuc/NLuc coincidence luminescence, 24 h | Potency, µM (titrated, usually from 57.5 µM), inactives show at the highest dose activity change, negative = inhibition, actives largely listed as inhibitors; active means clear falling dose curves in both reporters; inconclusive means both reporters move, but less clearly or upward; inactive means either reporter flat; the % is the NLuc reporter signal
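Rat S16 Pmp22-F2sN cells, 500-1,000/well in phenol red-free DMEM + 10% FBS, compound-treated 24 h (37C, 5% CO2). Luminescence: FLuc read, Stop&Glo added, NLuc read.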
pS6 MEF inh: reduces mTORC1 signaling in Tsc2 and p53 null MEF cells; Tsc2-/- p53-/- MEF, phospho-rpS6 immunofluorescence/PI, 24 h; Potency, µM (highest dose often 38.3 µM), inactives show at the top dose activity change, negative = inhibition, usual class: inhibitors; hit rate 0.78% among 44,000;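 further: plate controls were DMSO for no effect and rapamycin for full effect; nearly all actives have a fitted effect of over 50% in size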
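Read-out: phospho-S6 Alexa-488 intensity over PI intensity per well, scored as % active cells using thresholds from rapamycin (7.5 nM) and DMSO controls. Tsc2-/-, p53-/- MEFs exposed to compound for 24 h; PI cell count recorded as viability.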
p53null 39C tox: selectivity test: cytotoxicity in p53 null cells, nonpermissive temperature. H1299 p53-null (neo) cells, 39C, ATPlite viability, 24 h. Potency, µM (doses to about 46.1 µM), for the others: at the highest dose activity, negative = cell killing, usual class: cytotoxic. hit rate 0.97% among 55,000;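 further: 0% = DMSO only and -100% = full killing by 100 µM tamoxifen; nearly all actives have a fitted effect of over 50% in size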
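Temperature-shift cytotoxicity format: compound titrations on p53-null or A138V-expressing H1299 cells held 24 hr at 39C, cell ATP then measured, AC50 from Hill model.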
S16 viability: toxic to S16 Pmp22-F2sN Schwann cells; S16 Pmp22-F2sN Schwann cells viability, CellTiter-Glo, 24 h; Potency, µM (doses to about 57.5 µM), for inactives: at the highest dose activity change, negative = cytotoxicity, actives largely listed as cytotoxic; AID 1508642; hit rate 0.48% among 43,000; further: nearly all actives have a fitted effect of over 65% in size
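S16 Pmp22-F2sN Schwann cells (500-1,000/well) in phenol-red-free DMEM with 10% FBS received 23 nL compound by pin tool for 24 h at 37 °C. Viability was then read as CellTiter-Glo luminescence after 15 min at room temperature.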
Numbers without * were called inactive; i = inactive; ? = inconclusive; / = not tested or not shown; [ ] = remark or other dose. Unless noted, the call rests on the fitted dose curve; in most records, active means well fitted curve in the direction sought with a large enough effect; inconclusive means small, poorly fitted or top-dose-only effect, or another doubt; inactive means no such curve, though single readings can be large; an effect the other way counts as inactive or inconclusive. Unless noted, on the % scale 0 is the no-effect control and ±100 the full control effect; potency means the concentration at half of the fitted maximal effect.

SMILES	OvCa metastasis	p53null 32C kill	PMP22 txn prim	pS6 MEF inh	p53null 39C tox	S16 viability
Cc1cccc(CS(=O)(=O)c2ncc(Cl)c(C(=O)Nc3nnc(C(C)C)s3)n2)c1	?	39.3%	9.58µM*	16.5µM*	12.6µM*	?
CCOc1ccc(-c2nnc(-c3ccccc3)o2)cc1	/	?	/	/	12.6µM*	/
O=C(NCC1CN(c2ccc(N3CCOCC3=O)cc2)C(=O)O1)c1ccc(Cl)s1 (centres undefined)	-13.5%	/	/	/	/	/
CC(C)Cn1c(/C=C/c2ccccc2)nc2ccccc21	/	/	/	/	-6.7%	/
Cc1ccc(NC(=O)Cn2c(=O)n(Cc3ccco3)c(=O)c3ccc(C(=O)NC4CCCC4)cc32)c(C)c1	-12.1%	-3.1%	?	-2.5%	-18.2%	5.3%
C=C1C(=O)[C@@]23C(CC[C@@H]1[C@H]2O)[C@@]12CO[C@]3(O)[C@@H](O)[C@@H]1C(C)(C)CC[C@@H]2O (some centres undefined)	18.7µM*	/	/	/	/	/
COc1cccc(NC(=O)CSc2nnc3[nH]c(=O)cc(-c4ccccc4)n23)c1	1.6%	?	-89.4%	0.5%	?	-11.4%
O=C(Nc1ccccc1Br)N[C@@H]1CCN(c2ccc(C(F)(F)F)cn2)C1	0.6%	/	/	/	/	/
CCOc1ccc(/C=C/c2nc3ccccc3n2S(=O)(=O)c2ccc(Br)cc2)cc1	-5.7%	12.6µM*	-0.8%	-1.9%	7.94µM*	-6.7%
CC(C)(O)CC[C@@H](O)[C@](C)(O)[C@H]1CC[C@@]2(O)C3=CC(=O)[C@@H]4C[C@@H](O)[C@@H](O)C[C@]4(C)[C@@H]3CC[C@]12C	7.1%	/	/	/	/	/
COc1ccc(/C=C/C(=O)Nc2ccc3nc4c(c(Nc5ccc(OC)c(OC)c5)c3c2)CCCC4)cc1	5.01µM*	12.6µM*	?	3.69µM*	6.31µM*	?
CCn1cnc2cc(NC(=O)c3ccco3)ccc21	/	10µM*	/	/	12.6µM*	/
COc1ccc(C(=O)/C=C/c2cn(CC(O)CN(CC(C)C)CC(C)C)c3ccccc23)cc1 (centres undefined)	i	-7.2%	?	-9.6%	-1.3%	-2.5%
O=C1CSC(=O)N1C(CCc1ccncc1)COc1ccc(-c2cccc([N+](=O)[O-])c2)cc1 (centres undefined)	-0.9%	/	/	/	/	/
CCCCN(CCCNC(=O)c1cc(Nc2cccc(SC)c2)nc2ccccc12)Cc1ccccc1	?	-18.8%	?	16.5µM*	5.62µM*	?
Cc1c[nH]c(C=C2C(=O)Nc3ccccc32)c1CCC(=O)O	-0.5%	/	/	/	/	/
COc1ccccc1-c1cccc(-c2c(O)c3cc(C#N)c(Cl)cc3[nH]c2=O)c1	5.8%[92.2 µM]	/	/	/	/	/
CCOc1ccc(S(=O)(=O)N(C(C)=O)c2ccc3oc(C)c(C(=O)OC)c3c2)cc1	-20.2%	34.9%	5.38µM*	6.56µM*	?	?
COc1cccc(C2=CC(c3ccccc3F)n3c(nc4ccccc43)N2)c1 (centres undefined)	1.7%	11.2µM*	?	0.1%	?	?
CC(C)Nc1ncnc2c1cnn2-c1ccccc1	/	11.2µM*	/	/	?	/
CO[C@H]1C(=O)[C@]2(C)[C@@H](OC)C[C@H]3OC[C@@]3(OC(C)=O)[C@H]2[C@H](OC(=O)c2ccccc2)[C@]2(O)C[C@H](OC(=O)[C@H](O)[C@@H](NC(=O)OC(C)(C)C)c3ccccc3)C(C)=C1C2(C)C	7.6%	/	/	/	/	/
CCN1CCN(c2cc(C)c3cc(NC(=O)c4cccc(Cl)c4)ccc3n2)CC1	-27.6%	-4.8%	?	11.7µM*	22.4µM*	?
Cc1ccc(S(=O)(=O)C(CNS(=O)(=O)c2cc(F)ccc2F)c2cccs2)cc1 (centres undefined)	-4.8%	5.3%	?	-0.1%	?	20µM*
Cc1cccc(C)c1NC(=O)CSc1nc(-c2cccs2)cc(C(F)(F)F)n1	i	9.3%	-23.0%	?	-11.4%	9.2%
CCCSc1oc(-c2cccs2)nc1S(=O)(=O)c1ccc(C)cc1	0.2%	19.2%	-11.0%	0.2%	17.7%	3.3%
